{"source": "the antibiotic and cytotoxicity screens of Wong et al. (2023)", "note": "Screen size: about 39,000 compounds; about 3,300 (8.5%) were called active. This excerpt belongs to a sample that is enriched for actives.", "data": [{"test_system": "HepG2", "assay": "cytotoxicity call (relative viability < 0.9)", "settings": "10 µM", "values": [{"smiles": "C[C@H](CO)N1C[C@H](C)[C@H](CN(C)Cc2ccc(C(F)(F)F)cc2)OCCCC[C@H](C)Oc2ccc(NC(=O)c3ccncc3)cc2C1=O", "cytotoxicity call": "inactive"}, {"smiles": "Cc1coc(C)c1C(=O)O[C@@H]1O[C@@H](C)[C@H](O)[C@@H](O)[C@H]1O", "cytotoxicity call": "active"}, {"smiles": "C[C@H]1CN([C@@H](C)CO)S(=O)(=O)c2ccc(-c3ccncc3)cc2O[C@@H]1CN(C)S(=O)(=O)c1ccccc1F", "cytotoxicity call": "inactive"}, {"smiles": "COC(=O)c1cc(=O)n2ccccc2c1C#N", "cytotoxicity call": "inactive"}, {"smiles": "C[C@@H]1CN([C@@H](C)CO)C(=O)c2cc(C#C[C@@H](C)O)cnc2O[C@H]1CN(C)Cc1cncnc1", "cytotoxicity call": "inactive"}, {"smiles": "COC(=O)c1ccc(O)cc1", "cytotoxicity call": "inactive"}, {"smiles": "C/C=C/c1ccc2c(c1)O[C@H](CN(C)Cc1ccc(C(=O)O)cc1)[C@@H](C)CN([C@@H](C)CO)S2(=O)=O", "cytotoxicity call": "inactive"}, {"smiles": "C[C@H](CO)N1C[C@H](C)[C@H](CN(C)Cc2ccc(C(=O)Nc3ccccc3N)cc2)Oc2c(NC(=O)c3nc4ccccc4s3)cccc2C1=O", "cytotoxicity call": "inactive"}, {"smiles": "C[C@@H]1CCCCO[C@H](CN(C)CC2CCCCC2)[C@H](C)CN([C@H](C)CO)C(=O)c2cc(NS(=O)(=O)c3cccs3)ccc2O1", "cytotoxicity call": "inactive"}, {"smiles": "Cc1ccc(S(=O)(=O)N2C[C@H](O)COC[C@H]3O[C@@H](CC(=O)NCc4ccc5c(c4)OCO5)CC[C@@H]32)cc1", "cytotoxicity call": "inactive"}, {"smiles": "C[C@@H]1CN([C@@H](C)CO)C(=O)c2cccc(NS(=O)(=O)c3ccc(Cl)cc3)c2O[C@H]1CN(C)Cc1ccc(Oc2ccccc2)cc1", "cytotoxicity call": "inactive"}, {"smiles": "COc1cc(C(=O)O[C@H]2CC[C@@]3(C)[C@@H]4CC[C@H]5[C@]6(O)C[C@H](O)[C@@]7(O)[C@@H](CN8C[C@@H](C)CC[C@H]8[C@@]7(C)O)[C@]6(O)C[C@@]53O[C@@]24O)cc(OC)c1OC", "cytotoxicity call": "inactive"}, {"smiles": "C[C@H](CO)N1C[C@H](C)[C@H](CN(C)C(=O)Cc2ccccc2)OCCCC[C@H](C)Oc2ccc(NS(=O)(=O)c3ccc(Cl)cc3)cc2C1=O", "cytotoxicity call": "inactive"}, {"smiles": "COc1ccc(S(=O)(=O)N2C[C@@H](O)COC[C@@H]3O[C@@H](CC(=O)N[C@@H]4CCN(Cc5ccccc5)C4)CC[C@H]32)cc1", "cytotoxicity call": "inactive"}, {"smiles": "C[C@H]1CCCCO[C@H](CN(C)CC2CCCCC2)[C@@H](C)CN([C@@H](C)CO)C(=O)c2cc(NC(=O)Nc3ccc4c(c3)OCO4)ccc2O1", "cytotoxicity call": "active"}, {"smiles": "C[C@H]1CN([C@@H](C)CO)C(=O)c2cc(NC(=O)C3CC3)ccc2O[C@H]1CN(C)S(=O)(=O)c1cn(C)cn1", "cytotoxicity call": "inactive"}, {"smiles": "C[C@@H]1CCCCO[C@H](CN(C)C(=O)Nc2ccc(C(F)(F)F)cc2)[C@H](C)CN([C@H](C)CO)C(=O)c2cc(NC(=O)Nc3ccc(F)cc3)ccc2O1", "cytotoxicity call": "inactive"}, {"smiles": "Cc1ccc(S(=O)(=O)Nc2ccc3c(c2)C(=O)N([C@@H](C)CO)C[C@H](C)[C@@H](CN(C)S(C)(=O)=O)OCCCC[C@@H](C)O3)cc1", "cytotoxicity call": "inactive"}, {"smiles": "N[C@@H](CC(=O)Nc1ccc(Cl)cc1)C(=O)O", "cytotoxicity call": "inactive"}, {"smiles": "Cc1ccc(S(=O)(=O)N(C)C[C@H]2OCCCC[C@H](C)Oc3ccc(NS(=O)(=O)c4ccc(F)cc4)cc3C(=O)N([C@@H](C)CO)C[C@@H]2C)cc1", "cytotoxicity call": "inactive"}, {"smiles": "C[C@H]1CCCCO[C@H](CN(C)S(=O)(=O)c2ccc(Cl)cc2)[C@@H](C)CN([C@@H](C)CO)C(=O)c2cc(NC(=O)Cc3ccccc3)ccc2O1", "cytotoxicity call": "active"}, {"smiles": "Cc1cc(O)c2c(c1)C(=O)c1cccc(O)c1C2=O", "cytotoxicity call": "inactive"}, {"smiles": "C[C@@H]1CN([C@@H](C)CO)C(=O)Cc2cc(N(C)C)ccc2O[C@H]1CN(C)S(=O)(=O)c1ccc(Cl)cc1", "cytotoxicity call": "inactive"}, {"smiles": "COc1ccc(CN(C)C[C@H]2OCCCC[C@@H](C)Oc3ccc(NS(=O)(=O)c4ccc(C)cc4)cc3C(=O)N([C@H](C)CO)C[C@H]2C)cc1", "cytotoxicity call": "inactive"}, {"smiles": "C[C@H]1CN([C@@H](C)CO)C(=O)c2cc(NC(=O)NC3CCCCC3)ccc2O[C@H]1CN(C)C(=O)Nc1cccc2ccccc12", "cytotoxicity call": "active"}, {"smiles": "C[C@H](CO)N1C[C@H](C)[C@@H](CN(C)C(=O)Nc2ccc(F)cc2)OCCCC[C@H](C)Oc2ccc(NC(=O)CCC(F)(F)F)cc2C1=O", "cytotoxicity call": "inactive"}, {"smiles": "C[C@@H]1CCCCO[C@@H](CN(C)CC2CCCCC2)[C@@H](C)CN([C@@H](C)CO)C(=O)c2cc(NC(=O)NC3CCCCC3)ccc2O1", "cytotoxicity call": "inactive"}, {"smiles": "COc1ccc(NC(=O)Nc2ccc3c(c2)C(=O)N([C@@H](C)CO)C[C@@H](C)[C@H](CN(C)Cc2ccc(-c4ccccc4)cc2)O3)cc1", "cytotoxicity call": "active"}, {"smiles": "C[N+]1(C)C[C@H](O)[C@H](C(=O)O)C1", "cytotoxicity call": "active"}, {"smiles": "C[C@H]1CN([C@@H](C)CO)C(=O)Cc2cc(NS(=O)(=O)c3ccccc3)ccc2O[C@@H]1CN(C)S(=O)(=O)c1ccc(F)cc1", "cytotoxicity call": "inactive"}, {"smiles": "CC(C)NC(=O)N(C)C[C@@H]1Oc2ccc(NC(=O)Cn3cnnn3)cc2C(=O)N([C@@H](C)CO)C[C@@H]1C", "cytotoxicity call": "inactive"}, {"smiles": "CO[C@@H](CN(C)S(=O)(=O)c1ccc(C)cc1)[C@H](C)CN([C@H](C)CO)S(=O)(=O)c1cccc(Cl)c1", "cytotoxicity call": "inactive"}, {"smiles": "CC(C)NC(=O)N(C)C[C@H]1Oc2ccc(NC(=O)Cc3ccccc3)cc2CC(=O)N([C@H](C)CO)C[C@H]1C", "cytotoxicity call": "inactive"}, {"smiles": "CN(C)C(=O)N[C@H]1CN(S(C)(=O)=O)[C@H]2CCCO[C@@H]12", "cytotoxicity call": "inactive"}, {"smiles": "C[C@@H]1CCCCO[C@H](CN(C)Cc2ccc3c(c2)OCO3)[C@@H](C)CN([C@H](C)CO)C(=O)c2cc(NC(=O)C3CCCCC3)ccc2O1", "cytotoxicity call": "active"}, {"smiles": "O=C(N[C@@H]1CC(=O)N(C2CC2)C1)C1CCC1", "cytotoxicity call": "inactive"}, {"smiles": "COc1ccc(NC(=O)Nc2cccc3c2O[C@@H](CN(C)Cc2ccc(-c4ccccc4)cc2)[C@@H](C)CN([C@@H](C)CO)C3=O)cc1", "cytotoxicity call": "inactive"}, {"smiles": "COc1ccc(NC(=O)Nc2ccc3c(c2)C(=O)N([C@@H](C)CO)C[C@@H](C)[C@H](CN(C)Cc2ccccc2)OCCCC[C@H](C)O3)cc1", "cytotoxicity call": "active"}, {"smiles": "NNC(=O)CNc1ccc2c(c1)OCO2", "cytotoxicity call": "inactive"}, {"smiles": "C[C@@H]1CN([C@@H](C)CO)C(=O)c2cc(NC(=O)Nc3ccc(C(F)(F)F)cc3)ccc2O[C@@H](C)CCCCO[C@H]1CN(C)Cc1ccc(C(F)(F)F)cc1", "cytotoxicity call": "active"}, {"smiles": "C[C@@H]1CCCCO[C@@H](CN(C)CC2CC2)[C@@H](C)CN([C@H](C)CO)C(=O)c2cc(NC(=O)Nc3ccccc3)ccc2O1", "cytotoxicity call": "inactive"}, {"smiles": "C[C@@H]1CCCCO[C@@H](CN(C)S(=O)(=O)c2ccc(Cl)cc2)[C@@H](C)CN([C@H](C)CO)C(=O)c2cc(NC(=O)NC3CCCCC3)ccc2O1", "cytotoxicity call": "inactive"}, {"smiles": "C[C@H](CO)N1C[C@H](C)[C@@H](CN(C)C(=O)Nc2ccc3c(c2)OCO3)Oc2ccc(NC(=O)Nc3ccc(C(F)(F)F)cc3)cc2CC1=O", "cytotoxicity call": "inactive"}, {"smiles": "C[C@@H]1CN([C@@H](C)CO)C(=O)Cc2cc(NC(=O)Nc3ccc4c(c3)OCO4)ccc2O[C@H]1CN(C)Cc1ccc(-c2ccccc2)cc1", "cytotoxicity call": "active"}, {"smiles": "C[C@H](CO)N1C[C@H](C)[C@H](CN(C)Cc2ccc(Cl)c(Cl)c2)Oc2ccc(NC(=O)Nc3ccc(C(F)(F)F)cc3)cc2C1=O", "cytotoxicity call": "active"}, {"smiles": "C[C@@H]1CN([C@H](C)CO)C(=O)c2cc(NC(=O)c3ccncc3)ccc2O[C@H]1CN(C)Cc1ccc2c(c1)OCO2", "cytotoxicity call": "inactive"}, {"smiles": "CCCNC(=O)N1C[C@H](O)COC[C@@H]2O[C@H](CC(=O)NCCCN3CCOCC3)CC[C@H]21", "cytotoxicity call": "inactive"}, {"smiles": "COc1ccc(NC(=O)N(C)C[C@H]2Oc3ccc(NS(=O)(=O)c4cn(C)cn4)cc3CC(=O)N([C@H](C)CO)C[C@@H]2C)cc1", "cytotoxicity call": "inactive"}, {"smiles": "COc1ccc(NC(=O)N(C)C[C@@H]2OCCCC[C@@H](C)Oc3ccc(NC(=O)NC4CCCCC4)cc3C(=O)N([C@@H](C)CO)C[C@@H]2C)cc1", "cytotoxicity call": "inactive"}, {"smiles": "CNC[C@H]1Oc2cc(C#CC(C)(C)O)ccc2S(=O)(=O)N([C@H](C)CO)C[C@@H]1C", "cytotoxicity call": "inactive"}, {"smiles": "C[C@H]1CN([C@@H](C)CO)S(=O)(=O)c2ccc(C#Cc3ccncc3)cc2O[C@@H]1CN(C)S(=O)(=O)c1ccc(F)cc1", "cytotoxicity call": "inactive"}, {"smiles": "C[C@@H]1CN([C@H](C)CO)C(=O)Cc2cc(NS(=O)(=O)c3cccs3)ccc2O[C@@H]1CN(C)S(=O)(=O)c1cccs1", "cytotoxicity call": "inactive"}, {"smiles": "CN([C@@H](Cc1ccc(OS(=O)(=O)c2cccc3cnccc23)cc1)C(=O)N1CCN(c2ccccc2)CC1)S(=O)(=O)c1cccc2cnccc12", "cytotoxicity call": "inactive"}, {"smiles": "C[C@@H]1CN([C@@H](C)CO)C(=O)Cc2cc(NS(=O)(=O)c3cn(C)cn3)ccc2O[C@@H]1CN(C)S(=O)(=O)c1cccs1", "cytotoxicity call": "inactive"}, {"smiles": "NC(=CS(=O)(=O)Cc1ccc(F)cc1)NO", "cytotoxicity call": "active"}, {"smiles": "Cc1ccc(O)c(C(C)(C)C)c1", "cytotoxicity call": "inactive"}, {"smiles": "C[C@H]1CCCCO[C@H](CN(C)Cc2ccc(Cl)c(Cl)c2)[C@@H](C)CN([C@@H](C)CO)C(=O)c2cc(NS(C)(=O)=O)ccc2O1", "cytotoxicity call": "inactive"}, {"smiles": "C#CC[C@H](c1nc2cc(Cl)ccc2c(=O)n1Nc1ccccc1)N(CCCN)C(=O)c1cccc(Cl)c1F", "cytotoxicity call": "active"}, {"smiles": "C[C@@H]1CN([C@@H](C)CO)C(=O)c2cc(NC(=O)C3CC3)ccc2O[C@@H]1CN(C)S(=O)(=O)c1ccc(Cl)cc1", "cytotoxicity call": "inactive"}, {"smiles": "C[C@@H]1CN([C@@H](C)CO)C(=O)c2cc(/C=C/c3ccccc3)cnc2O[C@H]1CN(C)C(=O)C1CCOCC1", "cytotoxicity call": "inactive"}, {"smiles": "CN1C(=O)c2cc(NC(=O)c3cccs3)ccc2OC[C@H]2O[C@@H](CC(=O)NCCN3CCCCC3)CC[C@@H]21", "cytotoxicity call": "inactive"}, {"smiles": "Cc1noc(C)c1NC(=O)Nc1ccc2c(c1)C(=O)N([C@H](C)CO)C[C@H](C)[C@H](CN(C)S(=O)(=O)c1ccccc1)O2", "cytotoxicity call": "inactive"}, {"smiles": "CC(C)NC(=O)Nc1ccc2c(c1)C(=O)N([C@H](C)CO)C[C@@H](C)[C@@H](CN(C)Cc1ccc(-c3ccccc3)cc1)O2", "cytotoxicity call": "inactive"}, {"smiles": "C[C@@H]1CN([C@@H](C)CO)C(=O)Cc2cc(NC(=O)Cc3ccccc3)ccc2O[C@@H]1CN(C)Cc1ccc(-c2ccccc2)cc1", "cytotoxicity call": "active"}]}]}
